Results filed as inconclusive are left out. The source made the active and inactive calls.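 Rule for the calls, unless noted: active = response below a set limit, under 55% cells CD8-positive and vesicle-bound, and CD8 cells' 90th-percentile brightness under 279; inactive = the rest.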
Experiments:
[1] = yeast TOR pathway RPL19A-GFP modulators, primary screen, cell-based, S. cerevisiae, multiplex flow cytometry (AID 1862; in the data active = percent of DMSO control GFP below about 86%;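 note: lower values mimic rapamycin by blocking the RPL19A rise seen in DMSO cells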); conditions: S. cerevisiae RPL19A-GFP strain, flow cytometry fluorescence, 3 h; at 10 µM; stronger effect = lower value
[2] = modulators of MEP2-GFP levels in yeast, primary screen, S. cerevisiae, multiplex flow cytometry (AID 1867;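 active = GFP response, as percent of the DMSO control, above the screen-wide mean plus 3 SD, about 139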;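 note: median GFP channel fluorescence of barcode-gated MEP2-GFP cells measured by flow cytometry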); conditions: S. cerevisiae MEP2-GFP strain, 3 h, at 10 µM, stronger effect = higher value, 100% means same as DMSO wells
[3] = modulators of CIT2-GFP expression in yeast, primary screen, S. cerevisiae, GFP fusion, multiplex flow cytometry (AID 1870;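 active = percent response above a set limit, the screen-wide mean plus 3 SD, cut at about 130% in these data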;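 note: barcoded CIT2-GFP strain pooled with four other GFP strains with rapamycin as positive control; median GFP fluorescence per well over plate mean of DMSO wells so 100% = DMSO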); conditions: 3 h, at 10 µM, stronger effect = higher value
[4] = modulators of LAP4-GFP expression in yeast, primary screen, S. cerevisiae, multiplex flow cytometry (AID 1873;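 active = GFP signal, as percent of the solvent control, above the screen mean plus 3 SD, about 149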); conditions: 3 h, at 10 µM, stronger effect = higher value
[5] = inhibitors of CD8+ T cell-vesicle binding, pilot screen, LFA-1/ICAM-1 modulator project, MLPCN validation set, flow cytometry (AID 2523); conditions: 2C mouse CD8+ T cells, at 7 µM, stronger effect = lower value; double positive events: measured here: CD8+/vesicle+ event percentage;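 for vesicle binding response: mean PE anti-B7-1 fluorescence of CD8+ cells relative to row control; 100% = QL9-loaded vesicles with DMSO vehicle in the same plate row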
[6] = biological target: Integrin beta-1 (Homo sapiens) + Integrin alpha-4 (Homo sapiens) (UniProt P13612+P05556); experiment: inhibition of HUTS-21 binding to VLA-4, pilot screen, VLA-4 allosteric modulator project, U937 cells, HUTS-21 mAb, flow cytometry, validation set (AID 2674;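 active = inhibition above 50%, about 3 SD of the validation set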;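 note: antibody binding induced by the VLA-4 ligand LDV present at three times its Kd; 0% = LDV ligand with antibody and no compound and 100% = antibody without LDV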); conditions: HUTS-21 LIBS mAb binding, at 6.7 µM, stronger effect = higher value, binding induced by LDV ligand
[7] = superoxide lowering in aged yeast cells, pilot screen, validation compound set (AID 2706;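 active = superoxide response below 65% of plate, a cut near 3 SD across the whole screen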;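 note: yeast exposed to compound for one week at 30 degrees C before staining; 100% = mean of all compound wells on the same plate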); conditions: S. cerevisiae aging, superoxide DHE fluorescence; at 10 µM, stronger effect = lower value
[8] = biological target: Beta-adrenergic receptor kinase 1 (Homo sapiens) (UniProt P25098); experiment: GRK2 binders displacing RNA aptamer, biochemical, validation, human GRK2, bead flow cytometry (AID 488806;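 active = aptamer binding inhibition above 30%, about 3 SD of noise from non-fluorescent compounds; inactive = inhibition at or below 30%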); conditions: bead-bound GRK2, FAM-aptamer displacement, at 10 µM, stronger effect = higher value
[9] = biological target: Beta-2 adrenergic receptor (Homo sapiens) (UniProt P07550); experiment: beta2AR agonists driving receptor internalization, pilot screen, cell-based, FAP fluorogen, flow cytometry, validation set (AID 504459;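 active = percent response above 42, roughly 3 SD of non-fluorescent test compounds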;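 note: agonist-driven loss of surface beta2AR via internalization measured by FAP dye flow cytometry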); conditions: Am2.2-beta2AR cells, FAP surface receptor flow cytometry; at 10 µM; stronger effect = higher value
[10] = biological target: AP-2 complex subunit beta (Homo sapiens) (UniProt P63010); experiment: inhibitors of arrestin peptide binding to AP2, pilot screen, biochemical, validation set, GST-AP2 beads, flow cytometry (AID 504541;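 active = inhibition above 54%, about 3 SD of non-fluorescent compounds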;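 note: AP2 carries R879A mutation and is captured from E. coli lysate; bead-bound FITC arrestin peptide fluorescence measuring arrestin peptide binding to AP2; 0% = DMSO wells and 100% = excess unlabeled arrestin peptide control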); conditions: FITC arrestin peptide, at 10 µM, stronger effect = higher value, AP2 beta2 appendage fragment, R879A mutant
[11] = yeast V-ATPase proton transport modulators, S. cerevisiae, pHLuorin, HTS validation (AID 504600; in the data active = response above about 15%;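 note: plate controls were DMSO for no effect and reference compound for full effect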); conditions: S. cerevisiae pHLuorin cytosolic pH, at 10 µM, stronger effect = higher value
[12] = system: anti-desmoglein-3 scFv antibody binding to human DSG3; experiment: inhibitors of anti-DSG3 scFv binding to DSG3, pilot screen, biochemical, validation compound set, bead-based, flow cytometry (AID 588368;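 active = binding below the plate cutoff, the plate median minus 3 SD, with a reading above zero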;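 note: signal is the median channel fluorescence of bead-bound GFP antibody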); conditions: Protein G beads, DSG3-Fc, scFv-GFP binding, at 10 µM, stronger effect = lower value
[13] = inhibitors of fungal efflux pumps CDR1, CDR2, MDR1, pilot screen, validation compound set, multiplex, phenotypic (AID 588506;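 active = efflux inhibition above 0.42, the validation set average plus 4 SD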;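 note: Nile Red retained in cells so higher fluorescence means more efflux inhibition; 0 = negative control wells and 1 = enniatin B 25 µM full block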); conditions: S. cerevisiae pump-expressing triplex, Nile Red efflux flow cytometry; at 10 µM; stronger effect = higher value; the pumps come from Candida albicans
[14] = biological target: ATP-binding cassette sub-family B member 6 (Homo sapiens) (UniProt Q9NP58); experiment: ABCB6 transporter inhibitors, pilot screen, K562-ABCB6 cells, flow cytometry, validation set (AID 588550;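 active = inhibition above the screen-wide mean plus 3 SD, about 51%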;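 note: 0% = DMSO wells and 100% = benzethonium chloride 70 µM positive control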); conditions: K562-ABCB6 porphyrin accumulation, 1 h, at 10 µM, stronger effect = higher value
[15] = promoters of myeloid differentiation in arrested cells, primary screen, cell-based, GFP/MAC1 double positive, flow cytometry, validation set (AID 588685;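 active = differentiation response of at least 50%, scaled between solvent and reference control, from cells with both markers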;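 note: compound exposure lasts four days before antibody staining and flow analysis; 0% = DMSO wells and 100% = 5 µM fulvestrant positive control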); conditions: ER-HoxA9 marrow cells, stronger effect = higher value, normalized: vehicle 0, fulvestrant 100
[16] = modulators of AGP1-GFP expression in yeast TOR pathway, primary screen, cell-based, multiplex flow cytometry, S. cerevisiae (AID 1887;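 active = GFP signal above the screen-wide mean plus 3 SD, that is over about 124.5% of the solvent control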;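 note: AGP1-GFP fusion strain of S. cerevisiae within a five-strain barcoded multiplex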); conditions: 3 h, at 10 µM, stronger effect = higher value

ATP-binding cassette sub-family B member 6 (Homo sapiens), sequence (Q9NP58 whole entry, looked up): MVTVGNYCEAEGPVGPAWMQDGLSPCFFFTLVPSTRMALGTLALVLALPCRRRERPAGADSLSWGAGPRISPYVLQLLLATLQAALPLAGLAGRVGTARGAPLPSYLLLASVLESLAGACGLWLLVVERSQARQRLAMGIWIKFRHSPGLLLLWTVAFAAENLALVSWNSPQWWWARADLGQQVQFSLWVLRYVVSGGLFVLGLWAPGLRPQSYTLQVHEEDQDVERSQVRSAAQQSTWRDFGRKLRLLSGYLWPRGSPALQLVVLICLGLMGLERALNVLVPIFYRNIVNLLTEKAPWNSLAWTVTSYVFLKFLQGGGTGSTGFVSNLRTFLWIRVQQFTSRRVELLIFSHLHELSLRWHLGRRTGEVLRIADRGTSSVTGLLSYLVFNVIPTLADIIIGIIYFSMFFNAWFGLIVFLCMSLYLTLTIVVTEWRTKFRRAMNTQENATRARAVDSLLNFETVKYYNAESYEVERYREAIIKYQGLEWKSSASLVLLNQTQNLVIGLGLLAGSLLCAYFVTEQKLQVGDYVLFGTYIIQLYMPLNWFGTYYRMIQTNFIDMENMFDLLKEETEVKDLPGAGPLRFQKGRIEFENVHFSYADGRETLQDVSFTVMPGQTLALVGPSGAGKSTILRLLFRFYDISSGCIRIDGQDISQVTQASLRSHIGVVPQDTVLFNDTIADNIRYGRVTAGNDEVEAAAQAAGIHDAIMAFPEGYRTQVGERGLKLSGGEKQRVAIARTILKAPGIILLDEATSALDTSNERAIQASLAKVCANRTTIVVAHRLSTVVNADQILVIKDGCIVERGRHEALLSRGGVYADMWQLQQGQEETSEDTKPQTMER
Beta-adrenergic receptor kinase 1 (Homo sapiens), sequence (P25098 whole entry, looked up): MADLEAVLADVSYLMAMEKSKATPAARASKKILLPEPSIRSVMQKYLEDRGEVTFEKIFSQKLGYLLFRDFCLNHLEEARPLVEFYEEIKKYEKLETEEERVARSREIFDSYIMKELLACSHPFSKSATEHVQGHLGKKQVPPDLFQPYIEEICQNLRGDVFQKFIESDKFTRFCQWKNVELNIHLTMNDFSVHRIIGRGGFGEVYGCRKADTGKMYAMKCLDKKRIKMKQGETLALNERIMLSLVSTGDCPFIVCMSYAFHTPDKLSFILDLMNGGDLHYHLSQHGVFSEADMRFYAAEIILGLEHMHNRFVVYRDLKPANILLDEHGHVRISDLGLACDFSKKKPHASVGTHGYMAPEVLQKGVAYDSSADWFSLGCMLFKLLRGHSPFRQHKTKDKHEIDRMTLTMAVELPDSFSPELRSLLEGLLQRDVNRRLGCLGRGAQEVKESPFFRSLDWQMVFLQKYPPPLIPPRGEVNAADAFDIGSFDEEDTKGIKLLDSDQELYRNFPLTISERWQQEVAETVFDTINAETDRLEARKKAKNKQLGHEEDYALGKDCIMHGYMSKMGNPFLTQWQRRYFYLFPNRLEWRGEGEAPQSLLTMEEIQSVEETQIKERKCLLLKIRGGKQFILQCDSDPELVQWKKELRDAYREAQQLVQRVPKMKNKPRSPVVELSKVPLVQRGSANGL
AP-2 complex subunit beta (Homo sapiens), sequence (P63010 whole entry, looked up, the tested form may be a part, one chain of several): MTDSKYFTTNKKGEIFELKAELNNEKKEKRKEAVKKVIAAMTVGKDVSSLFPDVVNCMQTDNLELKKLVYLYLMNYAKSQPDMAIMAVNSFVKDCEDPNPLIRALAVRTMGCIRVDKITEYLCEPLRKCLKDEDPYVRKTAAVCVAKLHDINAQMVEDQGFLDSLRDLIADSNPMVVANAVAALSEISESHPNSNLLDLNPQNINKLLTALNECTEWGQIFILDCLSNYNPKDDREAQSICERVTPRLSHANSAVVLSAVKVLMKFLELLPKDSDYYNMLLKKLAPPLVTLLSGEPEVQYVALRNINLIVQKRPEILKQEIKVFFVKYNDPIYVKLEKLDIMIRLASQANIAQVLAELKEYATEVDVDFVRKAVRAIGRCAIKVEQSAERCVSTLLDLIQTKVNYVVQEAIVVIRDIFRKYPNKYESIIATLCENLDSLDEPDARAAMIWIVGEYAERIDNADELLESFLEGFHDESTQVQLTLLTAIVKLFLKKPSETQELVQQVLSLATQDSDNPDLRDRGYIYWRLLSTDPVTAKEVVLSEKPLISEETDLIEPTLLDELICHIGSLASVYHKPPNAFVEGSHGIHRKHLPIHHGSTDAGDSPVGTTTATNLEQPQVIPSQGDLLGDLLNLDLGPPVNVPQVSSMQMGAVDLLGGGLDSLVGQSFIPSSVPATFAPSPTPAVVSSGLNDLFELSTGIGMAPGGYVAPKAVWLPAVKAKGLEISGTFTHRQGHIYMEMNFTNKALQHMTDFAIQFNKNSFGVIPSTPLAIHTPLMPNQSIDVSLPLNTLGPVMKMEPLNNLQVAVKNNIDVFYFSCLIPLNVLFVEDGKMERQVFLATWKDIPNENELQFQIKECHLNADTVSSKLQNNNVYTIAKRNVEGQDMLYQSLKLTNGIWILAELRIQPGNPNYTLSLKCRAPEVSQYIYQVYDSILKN
Beta-2 adrenergic receptor (Homo sapiens), sequence (P07550 whole entry, looked up): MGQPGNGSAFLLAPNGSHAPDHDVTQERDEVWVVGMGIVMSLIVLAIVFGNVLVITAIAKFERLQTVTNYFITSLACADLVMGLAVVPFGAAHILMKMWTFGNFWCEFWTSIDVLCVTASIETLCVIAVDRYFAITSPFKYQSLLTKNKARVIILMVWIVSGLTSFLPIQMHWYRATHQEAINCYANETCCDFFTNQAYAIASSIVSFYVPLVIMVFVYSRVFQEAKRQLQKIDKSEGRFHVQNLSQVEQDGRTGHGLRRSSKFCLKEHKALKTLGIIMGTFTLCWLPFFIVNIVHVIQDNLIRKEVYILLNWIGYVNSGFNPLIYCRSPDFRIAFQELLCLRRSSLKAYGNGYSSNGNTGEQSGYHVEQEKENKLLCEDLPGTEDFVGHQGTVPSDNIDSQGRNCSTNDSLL
Integrin beta-1 (Homo sapiens) + Integrin alpha-4 (Homo sapiens), sequence (P05556 whole entry, looked up): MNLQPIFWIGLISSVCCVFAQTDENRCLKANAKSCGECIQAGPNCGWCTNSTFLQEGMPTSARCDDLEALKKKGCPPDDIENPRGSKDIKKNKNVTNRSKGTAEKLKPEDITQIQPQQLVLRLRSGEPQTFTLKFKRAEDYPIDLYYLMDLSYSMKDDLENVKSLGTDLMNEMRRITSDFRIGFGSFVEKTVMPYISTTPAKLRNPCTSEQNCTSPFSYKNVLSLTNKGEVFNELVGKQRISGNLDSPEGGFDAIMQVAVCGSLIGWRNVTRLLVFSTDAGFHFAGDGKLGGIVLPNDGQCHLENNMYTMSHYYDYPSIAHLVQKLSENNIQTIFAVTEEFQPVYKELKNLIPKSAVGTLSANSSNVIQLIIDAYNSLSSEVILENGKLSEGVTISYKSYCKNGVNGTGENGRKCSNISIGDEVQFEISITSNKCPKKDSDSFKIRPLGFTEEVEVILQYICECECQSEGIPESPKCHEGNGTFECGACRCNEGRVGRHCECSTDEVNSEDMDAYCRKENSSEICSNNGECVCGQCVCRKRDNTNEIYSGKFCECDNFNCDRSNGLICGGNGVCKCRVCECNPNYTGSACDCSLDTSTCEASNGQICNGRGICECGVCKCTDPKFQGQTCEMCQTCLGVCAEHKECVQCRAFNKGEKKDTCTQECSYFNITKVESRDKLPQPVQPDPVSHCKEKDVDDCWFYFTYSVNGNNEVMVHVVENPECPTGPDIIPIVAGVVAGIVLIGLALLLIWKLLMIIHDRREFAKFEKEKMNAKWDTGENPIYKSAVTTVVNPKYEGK
Integrin beta-1 (Homo sapiens) + Integrin alpha-4 (Homo sapiens), sequence (P13612 whole entry, looked up): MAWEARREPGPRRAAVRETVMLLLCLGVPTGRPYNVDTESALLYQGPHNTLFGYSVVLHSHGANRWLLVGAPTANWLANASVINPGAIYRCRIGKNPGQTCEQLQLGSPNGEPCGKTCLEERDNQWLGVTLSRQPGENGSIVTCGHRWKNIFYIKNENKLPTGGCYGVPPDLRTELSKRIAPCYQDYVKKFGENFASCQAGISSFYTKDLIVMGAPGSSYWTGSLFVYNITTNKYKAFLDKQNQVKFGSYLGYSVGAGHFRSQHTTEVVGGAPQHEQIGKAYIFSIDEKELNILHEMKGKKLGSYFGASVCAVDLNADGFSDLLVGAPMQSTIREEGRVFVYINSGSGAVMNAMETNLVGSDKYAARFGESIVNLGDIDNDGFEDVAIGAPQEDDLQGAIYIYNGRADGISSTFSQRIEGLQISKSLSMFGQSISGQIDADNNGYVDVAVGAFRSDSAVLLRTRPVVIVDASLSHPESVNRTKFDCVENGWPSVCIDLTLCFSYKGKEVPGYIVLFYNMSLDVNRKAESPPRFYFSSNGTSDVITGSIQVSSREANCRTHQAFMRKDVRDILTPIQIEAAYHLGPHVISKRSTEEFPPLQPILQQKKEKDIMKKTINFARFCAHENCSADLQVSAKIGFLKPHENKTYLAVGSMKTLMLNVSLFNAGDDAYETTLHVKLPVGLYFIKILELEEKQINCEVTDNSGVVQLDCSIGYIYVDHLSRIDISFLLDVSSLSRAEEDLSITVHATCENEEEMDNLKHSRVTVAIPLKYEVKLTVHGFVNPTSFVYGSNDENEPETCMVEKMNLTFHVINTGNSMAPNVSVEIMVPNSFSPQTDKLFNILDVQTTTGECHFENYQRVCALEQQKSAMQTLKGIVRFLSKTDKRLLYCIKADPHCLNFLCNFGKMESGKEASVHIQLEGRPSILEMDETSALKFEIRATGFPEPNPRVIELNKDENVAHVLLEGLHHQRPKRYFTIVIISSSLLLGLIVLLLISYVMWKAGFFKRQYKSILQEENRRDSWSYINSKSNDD

COC(=O)c1ccc(CC(=O)c2ccc(O)cc2O)o1
inactive: percent of DMSO control GFP [1] 93.5% | GFP response vs DMSO [2] 119% | percent response of DMSO control [3] 91.3% | GFP response vs DMSO [4] 79.8% | vesicle binding response [5] 248% | inhibition [6] -32.3% | superoxide response (% of plate) [7] 93.2% | aptamer binding inhibition [8] 4% | response [9] 7.39% | inhibition [10] 5.21% | binding (% of control) [12] 109% | efflux inhibition (fraction of control) [13] -0.24 | inhibition [14] -45% | differentiation response [15] 4.91%
72.3%: double positive events [5]
active: response [11] 18.1%

O=c1c2ccccc2nnn1Cc1cccc2ccccc12
61%: double positive events [5]
inactive: percent of DMSO control GFP [1] 89.1% | GFP response vs DMSO [2] 105% | percent response of DMSO control [3] 103% | GFP response vs DMSO [4] 78.7% | vesicle binding response [5] 217% | inhibition [6] -13.9% | superoxide response (% of plate) [7] 103% | aptamer binding inhibition [8] 1% | response [9] -3.06% | inhibition [10] -7.09% | response [11] 3.28% | binding (% of control) [12] 99% | efflux inhibition (fraction of control) [13] -0.2 | inhibition [14] 13% | differentiation response [15] -0.82%

COc1ccc(C2C3C(C)=NN=C3CC(C)(O)C2C(C)=O)cc1 (stereo unspecified)
inactive: percent of DMSO control GFP [1] 99.5% | percent response of DMSO control [3] 97.7% | GFP response vs DMSO [4] 94% | GFP response, % of DMSO [16] 96.9% | vesicle binding response [5] 265% | inhibition [6] 13.2% | superoxide response (% of plate) [7] 103% | aptamer binding inhibition [8] 6% | response [9] -1.78% | inhibition [10] 12.8% | response [11] 2.14% | binding (% of control) [12] 101% | efflux inhibition (fraction of control) [13] -0.21 | inhibition [14] 3% | differentiation response [15] -18.4%
60.7%: double positive events [5]

COc1cccc(N2C(=O)[C@H]3C(C(=O)c4cnccn4)=NN[C@H]3C2=O)c1
inactive: percent of DMSO control GFP [1] 93.5% | GFP response vs DMSO [2] 123% | percent response of DMSO control [3] 111% | GFP response vs DMSO [4] 79.8% | vesicle binding response [5] 191% | inhibition [6] 14.2% | superoxide response (% of plate) [7] 106% | aptamer binding inhibition [8] 2% | response [9] -6.07% | inhibition [10] -1.17% | response [11] -1.86% | binding (% of control) [12] 98.9% | efflux inhibition (fraction of control) [13] -0.13 | inhibition [14] 8% | differentiation response [15] -4.91%
63.5%: double positive events [5]

NC12CC3CC(CC(C3)C1)C2
inactive: percent of DMSO control GFP [1] 94.4% | GFP response vs DMSO [2] 119% | percent response of DMSO control [3] 111% | GFP response vs DMSO [4] 78.7% | vesicle binding response [5] 195% | inhibition [6] -27.5% | superoxide response (% of plate) [7] 96.9% | aptamer binding inhibition [8] -5% | response [9] -15.1% | inhibition [10] 0.4% | response [11] 3.04% | binding (% of control) [12] 102% | efflux inhibition (fraction of control) [13] -0.24 | inhibition [14] 15% | differentiation response [15] -1.64%
60.2%: double positive events [5]

CC1(C)C2CCC1(C)C(OCC[N+](C)(C)CC(=O)OC1CCCCC1)C2 (stereo unspecified)
inactive: percent of DMSO control GFP [1] 88% | GFP response vs DMSO [2] 104% | percent response of DMSO control [3] 104% | GFP response vs DMSO [4] 78.1% | vesicle binding response [5] 196% | inhibition [6] 12.3% | superoxide response (% of plate) [7] 95.2% | aptamer binding inhibition [8] -4% | response [9] -4.15% | inhibition [10] -2.94% | response [11] 3.18% | binding (% of control) [12] 109% | efflux inhibition (fraction of control) [13] -0.06 | inhibition [14] 6% | differentiation response [15] -5.73%
70%: double positive events [5]

Reference: PubChem BioAssay
